# D3 antag – D3 dopamine receptor (human) antagonism. P35462. D3R cells, DiscoveRx beta-arrestin luminescence, antagonist mode; hits give low values. 2.5% of 360,000 active. max response, negative = inhibition, %; in the data active = max response below about -50%; inconclusive = no clear call, values can overlap the other calls; note: % is set by controls: 0 for no effect and ±100 for the full control effect
#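 Cells plated overnight at 1500 cells/well, then exposed to library compounds with dopamine controls for 90 minutes at 37 degrees C. DiscoveRx reagent added for 30–60 minutes at room temperature; luminescence read, quantitative HTS format.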
# D1 ag – human D1 receptor agonism; P21728; HEK293 T-REx D1 cells, calcium flux, agonist mode; activation, % at 2 µM; 1% of 360,000 active; AID 504660; in the data active = activation above about 30%; note: 0% is about no effect
# Target sequence (P21728 whole entry, looked up): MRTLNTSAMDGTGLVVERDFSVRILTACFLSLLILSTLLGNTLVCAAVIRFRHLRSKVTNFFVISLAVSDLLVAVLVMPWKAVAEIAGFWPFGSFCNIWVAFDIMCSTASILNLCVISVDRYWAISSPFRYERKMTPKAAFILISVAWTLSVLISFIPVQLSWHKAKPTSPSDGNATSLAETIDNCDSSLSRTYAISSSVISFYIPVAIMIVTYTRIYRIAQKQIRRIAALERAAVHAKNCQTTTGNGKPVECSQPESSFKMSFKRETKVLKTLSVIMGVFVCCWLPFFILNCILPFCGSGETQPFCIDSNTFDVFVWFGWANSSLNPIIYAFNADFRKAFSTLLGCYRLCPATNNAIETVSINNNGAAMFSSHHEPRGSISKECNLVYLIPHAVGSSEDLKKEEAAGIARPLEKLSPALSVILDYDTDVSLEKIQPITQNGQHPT
#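 Agonism was scored from calcium flux recorded over 180 s (1 read/s) after pintool compound addition, following a 10-cycle baseline. Cells were inducible force-coupled HEK293 TREx D1, plated overnight at 30 C and loaded with no-wash calcium dye.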
# D1 potentiator – potentiators of human D1 dopamine receptor; P21728; HEK293 TREx D1 cells, calcium flux, dopamine EC20 potentiation; potentiation, % at 10 µM; 0.036% of 360,000 active; AID 504651; in the data active = potentiation above about 30%; note: 0% is about no effect
# D1 antagonist – human D1 dopamine receptor antagonism | HEK293 TREx D1 cells, calcium flux, dopamine EC80; hits give low values | activity change, negative = inhibition, % at 10 µM | 3.2% of 360,000 active; in the data active = activity change below about -30%; note: % is set by controls: 0 for no effect and ±100 for the full control effect
#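 Kinetic fluorescence of a calcium dye serves as the read-out. D1-expressing Hek293 Trex cells, induced overnight at 30 C, are exposed to compound for 180 s before an EC80 dopamine addition, then read 180 s further.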
# DRD3 agonist – agonists of human D3 dopamine receptor; P35462; D3R DiscoveRx beta-arrestin cells, luminescence, 90 min; max activation, %; 0.58% of 410,000 active; AID 652048; in the data active = max activation above about 30%; note: 0% is about no effect
#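 Agonist mode: compounds and dopamine controls were applied to plated cells for 90 min at 37 degrees C after an overnight attachment at 1500 cells/well. Luminescent read-out followed 30 - 60 minutes at room temperature with DiscoveRx detection reagent.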
# An asterisk follows results filed as active; ? = inconclusive; . = no result shown. Compounds with a hit are over-represented: about 6% of the library has one in this group of screens.
SMILES,D3 antag,D1 ag,D1 potentiator,D1 antagonist,DRD3 agonist
CCc1nc2ccc(C(=O)NC3CCN(Cc4ccccc4)CC3)cn2c1N(C)Cc1cc2ccccc2s1,-68*,.,.,.,-10
COc1cccc(CN(C)C(=O)c2cc(-c3ccc(OC)c(OC)c3)nc3ccccc23)c1,39,3,-7,10,34*
Cc1ccccc1OCCSCc1nc2ccccc2[nH]1,-20,8,-9,-30*,-3
CCOc1ccc(OC(=O)c2cn(-c3ccc(C)cc3)c(=O)c3ccccc23)cc1,.,1,4,3,-5
CCOC(=O)C1C(=O)NC(c2ccccc2)=NC1c1ccc(C(C)C)cc1 (centres undefined),2,0,-3,-34*,2
Cc1cc(SCC(=O)Nc2nsc(-c3ccc(C(C)(C)C)cc3)n2)nc2ccccc12,.,5,4,9,10
O=C(CNc1ccccc1)N/N=C/c1cc([N+](=O)[O-])ccc1N1CCCC1,?,2,-9,-31*,-15
CCc1ccc(CN2CCC(CO)(CC3CCCCO3)CC2)o1 (centres undefined),?,4,-6,-38*,-30
COc1ccc2c(c1)CC(NC(=O)Nc1ccc(Br)c(C)c1)CO2 (centres undefined),.,1,-1,-1,-6
N#C/C(=C/c1ccc(-c2ccccc2[N+](=O)[O-])o1)C(N)=O,1,0,-11,-41*,1
Cc1ccc(CNC(=O)c2cn(C)c3ccc(S(=O)(=O)N(C)C4CCCCC4)cc3c2=O)cc1,.,-2,2,-3,-2
O=C(CN1C(=O)C2C3C=CC(C3)C2C1=O)OCC(=O)c1ccc(Cl)c([N+](=O)[O-])c1 (centres undefined),-70*,.,.,.,-30
OC(c1ccccc1)C1CN(Cc2ccccc2)CCC1(O)c1ccccc1 (centres undefined),-59*,1,1,-12,-37
CC1=CC(C)(C)N=C(Nc2ccc(C)cc2)S1,-74*,4,-12,-33*,5
O=C(c1cccc(S(=O)(=O)N2CCCCC2)c1)N(CCc1ccccc1)Cc1ccccc1,-9,10,0,-9,-13
COc1ccc(CN(C)CC(=O)Nc2sc3c(c2C#N)CCC3)cc1OC,24,6,-8,-14,37*
O=C(CSCc1c(F)cccc1Cl)NCc1ccco1,-10,-1,3,1,-21
O=C(NN=C1CCCCCC1)c1c[nH]c2ccccc12,?,-1,-11,-46*,-43
Cc1oc2ccc(NS(=O)(=O)c3ccc(F)cc3)cc2c1C(=O)O,-15,-1,3,16,-12
N#C/C(=C(/O)CN1C(=O)c2ccccc2C1=O)c1nc2ccccc2[nH]1,-10,3,-1,-22,9
OCC1(CCOc2ccccc2)CCN(Cc2ccncc2)CC1,1,0,-5,32,-8
CCn1c(SCc2ccc(F)cc2Cl)nnc1-c1nonc1NC(C)=O,.,8,-2,-26,-4
COC(=O)c1sc(N2C(=O)c3oc4ccc(C)cc4c(=O)c3C2c2ccc(OC)cc2)nc1C (centres undefined),.,2,-2,16,-10
C[C@@H](C(=O)NCc1ccccn1)[C@@H]1C[C@@]1(C)[C@@H](NC(=O)OCc1ccccc1)c1ccccc1,8,-2,2,-31*,0
O=C(CCc1nnc2n(Cc3ccc(Cl)cc3)c(=O)c3ccccc3n12)NCCN1CCCC1,0,2,-3,0,-11
SMILES,D3 antag,D1 ag,D1 potentiator,D1 antagonist,DRD3 agonist
Clc1ccc(C2CC(c3ccccc3)Nc3ncnn32)cc1 (centres undefined),-22,2,-1,13,-7
O=C(CCC(=O)N1Cc2ccccc2Oc2ncccc21)NCc1ccccc1Cl,.,12,-2,-1,-5
Cc1ccc2c(c1)c1c(c(=O)n(-c3cccc(Cl)c3)c(=O)n1CC(=O)c1ccc(Cl)cc1)n2C,.,7,0,-1,13
COc1cccc(NC(=O)C(C)n2c(=O)cc(C(F)(F)F)c3c(C)nn(C)c32)c1 (centres undefined),.,3,-5,-8,4
CCOC(=O)C1CCN(Cc2ccc(F)c(Br)c2)CC1,-78*,0,-1,-2,-49
C[C@@H]1Cc2c(O)c(O)cc(O)c2C(=O)O1,-9,2,12,7,28
Cc1c(Cl)cccc1NC(=O)Cn1c(=O)n(Cc2ccco2)c(=O)c2sc3ccccc3c21,.,7,-1,2,-8
C[C@H](CO)N1C[C@H](C)[C@@H](CN(C)Cc2ccc(C(=O)O)cc2)Oc2c(NC(=O)C3CC3)cccc2C1=O,15,.,.,.,0
CCC(C(=O)NC1CCCC1)N(C(=O)Cn1nnc(-c2ccc(C)o2)n1)c1cccc(OC)c1 (centres undefined),6,4,-7,2,36*
CCN(CC)C(=O)c1sc2nc(Cc3ccccc3)[nH]c(=O)c2c1C,-18,1,4,-4,5
COc1cc(OC)nc(-n2ncc(Br)c(Br)c2=O)n1,-86*,2,-4,6,-30
CC(C)c1cccc(OCCCCN(C)C)c1,-58*,19,-9,-2,-19
COc1ccc(N(C(=O)c2cccc(C)c2)S(=O)(=O)c2ccc3c(c2)n(C)c(=O)n3C)cc1,.,3,0,3,8
CCn1c(SCC(=O)c2[nH]c(C)c(C(C)=O)c2C)nnc1-c1ccccc1,-23,9,-5,-35*,-5
Cc1ccnc2nc(C(=O)OCCOc3ccc(F)cc3)nn12,-10,3,0,-14,0
COc1ccccc1N1CCN(CCCCN2C(=O)c3ccccc3C2=O)CC1,-107*,.,.,.,-7
O=C1CC(N2CCN(C/C=C/c3ccccc3)CC2)C(=O)N1Cc1cccs1 (centres undefined),-63*,3,-6,0,-8
CN1CCC(N(Cc2cccs2)c2ccccc2)CC1,.,.,.,.,-18
CCC(Sc1nc2nccnc2c(=O)n1Cc1ccc(OC)cc1)C(=O)NC1CCCCC1 (centres undefined),.,0,-5,-6,-15
Cn1nc(C(=O)NCCCN2CCCCC2)c2c1-c1ccccc1SC2,-7,5,-5,-30*,-16
COc1ccc(C(=O)Nc2cc(-c3ccccc3)nn2-c2ccccc2)cc1,.,5,-1,11,3
N#Cc1nc(COc2ccccc2)oc1NCCCn1ccnc1,-20,2,-1,-33*,0
O=C(Cc1c[nH]c2ccccc12)N1CCN(S(=O)(=O)c2ccc(Cl)cc2)CC1,14,4,-3,-36*,11
CCc1ccc(CNCc2ccc(OCC(O)CN(C)Cc3ccccc3)cc2)nc1 (centres undefined),-54*,12,-2,-6,-13
Cc1ccc(CNCCC2=CCCCC2)cc1,-67*,2,-4,3,-50
CCc1cccc(NC(=O)Cn2c(-c3ccccc3)cc(C(C)=O)c2C)c1,-22,2,-7,-33*,-5
Brc1ccccc1OCCCCCN1CCCC1,.,1,-8,-3,.
CC(C)Cc1ccc(C(C)NC(=O)c2ccc(=O)[nH]c2)cc1 (centres undefined),-8,49*,1,-16,4

# Compound activity deposited in PubChem by National Center for Advancing Translational Sciences (NCATS).
